# Source: PubChem BioAssay (NCATS)
# Inconclusive results are not listed. Where a call stands in place of a potency, no number is given. Unmarked numbers belong to inactive results. Activity calls are given as the source filed them. The call rests on the fitted dose curve; in most records, active means well fitted curve in the direction sought with a large enough effect; inconclusive means small, poorly fitted or top-dose-only effect, or another doubt; inactive means no such curve, though single readings can be large; an effect the other way counts as inactive or inconclusive.
# Tests used:
# [1] = target: Rap guanine nucleotide exchange factor 3 (Homo sapiens) (UniProt O95398); experiment: Confirmatory qHTS for antagonist of cAMP-regulated guanine nucleotide exchange factor 3 (EPAC1) (AID 1645880); conditions: EPAC1 Rap1B-BODIPY-GDP exchange, fluorescence; activity, negative = inhibition: at 115 µM (top of the series); further: nearly all actives have a fitted effect of over 55% in size; further: potency means the concentration at half of the fitted maximal effect
# Rap guanine nucleotide exchange factor 3 (Homo sapiens), sequence (O95398 whole entry, looked up): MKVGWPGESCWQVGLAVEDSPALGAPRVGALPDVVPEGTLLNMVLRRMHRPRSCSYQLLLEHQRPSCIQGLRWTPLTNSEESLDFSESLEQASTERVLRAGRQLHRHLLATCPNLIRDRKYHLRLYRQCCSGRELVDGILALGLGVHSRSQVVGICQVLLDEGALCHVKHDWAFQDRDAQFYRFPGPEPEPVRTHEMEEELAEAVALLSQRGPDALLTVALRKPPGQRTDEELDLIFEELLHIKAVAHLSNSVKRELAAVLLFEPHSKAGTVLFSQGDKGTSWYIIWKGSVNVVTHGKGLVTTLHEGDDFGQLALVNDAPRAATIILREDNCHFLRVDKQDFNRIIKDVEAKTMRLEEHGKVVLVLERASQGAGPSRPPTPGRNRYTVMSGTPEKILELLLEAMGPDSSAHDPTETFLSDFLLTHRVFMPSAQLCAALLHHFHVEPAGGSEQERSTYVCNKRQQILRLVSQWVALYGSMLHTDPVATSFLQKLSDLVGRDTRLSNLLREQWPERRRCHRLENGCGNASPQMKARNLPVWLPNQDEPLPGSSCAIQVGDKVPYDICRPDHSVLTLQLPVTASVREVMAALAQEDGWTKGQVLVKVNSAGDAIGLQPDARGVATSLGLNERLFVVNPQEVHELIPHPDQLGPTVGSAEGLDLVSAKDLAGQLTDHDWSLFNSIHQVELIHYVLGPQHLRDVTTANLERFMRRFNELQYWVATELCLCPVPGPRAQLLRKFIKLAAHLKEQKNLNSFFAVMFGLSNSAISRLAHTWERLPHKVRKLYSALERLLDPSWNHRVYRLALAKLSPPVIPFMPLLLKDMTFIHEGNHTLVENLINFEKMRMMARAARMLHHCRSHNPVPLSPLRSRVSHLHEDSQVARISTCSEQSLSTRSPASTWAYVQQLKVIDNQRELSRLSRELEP
# Outline: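 Nucleotide exchange uses 100 nM EPAC1, 250 nM RAP1B-BODIPY-GDP and 50 uM GDP, with compounds in a concentration-titration series. After 5 min at room temperature, fluorescence (480 nm ex/540 nm em) is read every 5 min for 30 min. Data are normalized to control ATA and DMSO.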
# [2] = target: Rap guanine nucleotide exchange factor 3 (Homo sapiens) (UniProt O95398); experiment: Confirmatory qHTS for agonist of cAMP-regulated guanine nucleotide exchange factor 3 (EPAC1) (AID 1645881);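 further: EPAC1 catalysed release of BODIPY-GDP from Rap1B seen as fluorescence loss; nearly all actives have a fitted effect of over 75% in size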
# [3] = target: Rap guanine nucleotide exchange factor 3 (Homo sapiens) (UniProt O95398); experiment: Counterscreen qHTS for antagonist of cAMP-regulated guanine nucleotide exchange factor 3 (EPAC1) (AID 1645888);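 further: fluorescence loss as bound BODIPY-GDP is released from Rap1B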
# Outline: (§1)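 Rap1B–BODIPY-GDP (250 nM) with 50 uM GDP; compounds pin-transferred to 9.74 nM–152 uM final (activator) or from 7.32 nM upwards (inhibitor). Fluorescence Ex/Em 480/540 nm read at 5 and 30 min, then after adding cAMP or buffer, at room temperature.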
# [4] = target: Rap guanine nucleotide exchange factor 3 (Homo sapiens) (UniProt O95398); experiment: Counterscreen qHTS for agonist of cAMP-regulated guanine nucleotide exchange factor 3 (EPAC1) (AID 1645889); further: nearly all actives have a fitted effect of over 40% in size
# Outline: as §1
Compound,Potency [1],Potency [2],Potency [3],Potency [4],"activity change, negative = inhibition [3]",activation [4]
Cc1cc(C)c2c(c1)OC(=O)CC2c1ccccc1C (stereo not given),inactive,inactive,inactive,inactive,–,–
CC(=O)O[C@H]1c2ccccc2-c2ccccc2[C@@H]1OC(C)=O,inactive,inactive,–,–,-14.6% [at 30.8 µM],8.91% [at 30.8 µM]
CCc1ccc([C@@H]2CC=C(C(=O)O)[C@H](c3ccc(Cl)cc3)N2S(=O)(=O)c2ccc(C)cc2)cc1,50.1 µM (active),inactive,–,–,-9.33% [at 30.8 µM],4.76% [at 30.8 µM]
O=C(Cc1c(F)cccc1Cl)Nc1ccc(S(=O)(=O)Nc2nccs2)cc1,inactive,inactive,–,–,4.41% [at 30.8 µM],17.6% [at 30.8 µM]
O=C(O)Cc1ccc(NC(=O)C(c2ccccc2)c2ccccc2)cc1,inactive,inactive,–,–,-6.7% [at 30.8 µM],5.55% [at 30.8 µM]
COC(=O)c1ccc2nc(C3CCCCC3)c(Cc3ccccc3)n2c1,inactive,inactive,–,–,6.26% [at 30.8 µM],9.29% [at 30.8 µM]
CC1(C(=O)Nc2ccc3c(c2)OCO3)CCN1Cc1cccc2c1OCO2 (stereo not given),inactive,inactive,–,–,-9.44% [at 30.8 µM],19.3% [at 30.8 µM]
CCCCC[C@@H]1C=C(C(=O)O)[C@H](c2ccc(Cl)c(Cl)c2)N1S(=O)(=O)c1ccc(C)cc1,30.1 µM (active),inactive,inactive,inactive,–,–
C=CCSc1nc2ccccc2c(=O)n1Cc1ccccc1,inactive,inactive,–,–,17.3% [at 30.8 µM],7.4% [at 30.8 µM]
Cc1ccc(C2(c3noc(CN(C)Cc4ccccn4)n3)CCCC2)cc1,inactive,inactive,–,–,-21.5% [at 30.8 µM],1.73% [at 30.8 µM]
COCCN(CCOC)Cc1cc(=O)oc2cc(C)cc(C)c12,inactive,inactive,inactive,inactive,–,–
COC(=O)c1ccc2nc(-c3ccc(F)cc3)c(Cc3cccc(F)c3)n2c1,inactive,inactive,inactive,inactive,–,–
Cc1ccc(C2N(c3ccc(Cl)cc3)C(=O)N3CCCN23)cc1 (stereo not given),inactive,inactive,inactive,inactive,–,–
COC(=O)c1ccc2nc(-c3ccc(Cl)cc3)c(CC3CCCCC3)n2c1,inactive,inactive,inactive,inactive,–,–
Cc1ccc(CN(Cc2ccco2)C(=O)c2ccco2)cc1,inactive,inactive,–,–,-4.7% [at 30.8 µM],27.7% [at 30.8 µM]
